Bioassay records as filed in PubChem BioAssay.
3T3 cytotox = kills NIH 3T3 cells. 4.3% of 94,000 active. AID 1345082. NIH 3T3 viability, CellTiter-Glo ATP luminescence, 48-72 h. Potency, µM (top dose mostly 96.7 µM), for inactives: top-dose activity change, negative = cytotoxicity, most hits filed as inhibitors; also: nearly all actives have a fitted effect of over 55% in size
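NIH 3T3 cells at 400 cells/well received 23 nL of compound by pintool and were incubated 48 or 72 h at 37 °C. Viability was read as ATP-coupled CellTiter-Glo luminescence.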
hNpr1 antagonist = human Npr1 receptor antagonism | Potency, µM (highest dose often 46.3 µM), for the others: top-dose activity change, negative = inhibition, usual class: inhibitors | HEK293 hNpr1 GloSensor cGMP, ANP-stimulated luminescence | AID 1347048 | 1.6% of 76,000 active | P16066; calls by dose curve; also: nearly all actives have a fitted effect of over 60% in size
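HEK293 cells stably expressing human Npr1 and cGMP GloSensor pGS-40F, loaded 2 h with 2% GloSensor reagent, given compound 30 min at room temperature. Luminescence read before and 20 min after 0.1 nM hNppA.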
HEK293 tox = HEK 293 cell cytotoxicity; 6.6% of 94,000 active; HEK 293 viability, ATP luminescence (CellTiter-Glo), 48-72 h; Potency, µM (series often up to 115 µM), without a hit: top-dose activity change, negative = cytotoxicity, actives largely listed as inhibitors; also: nearly all actives have a fitted effect of over 60% in size
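HEK 293 cells seeded at 250 cells/well were exposed to compound for 48 or 72 hr at 37 degree Celsius. Viability taken as ATP content by CellTiter-Glo luminescence.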
GPT2 inh = GPT2 alanine aminotransferase inhibition. 0.25% of 100,000 active. Q8TD30. Recombinant GPT2, coupled pyruvate oxidase/HRP Amplex Red fluorescence. Potency, µM (doses to about 57.7 µM), for inactives: at the top dose activity change, negative = inhibition, usual class: inhibitors; also: nearly all actives have a fitted effect of over 60% in size
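GPT2 10ng/uL, a-KG 250uM, L-Ala 2mM, HEPES pH7.5 + 0.0001% Tween; 30 min RT. Then Amplex mix (PO/HRP/ThPP), 30 min RT dark, fluorescence. AOA 50uM used as positive control.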
Luciferase inh = inhibitors of firefly (Photinus pyralis) luciferase; P08659; AID 1347043; Potency, µM (doses to about 115 µM), hits mostly inhibitors; 2.5% of 76,000 active; purified P. pyralis luciferase, luminescence, biochemical; also: nearly all actives have a fitted effect of over 65% in size
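Inhibitors were tested against purified firefly luciferase in a biochemical, low-substrate format (both substrates at 10uM) and luminescence measured with a CCD imager.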
Numbers without * were called inactive; i = inactive; u = inconclusive; x = no result shown; [ ] = another dose, or the depositor's remark. Compounds with a hit are over-represented: about 10% of the library has one in this group of screens. Unless noted, calls follow the shape of the dose curve; as a rule, active = well fitted curve in the direction sought with a large enough effect; inconclusive = small, poorly fitted or top-dose-only effect, or another doubt; inactive = no such curve, though single readings can be large; an effect the other way counts as inactive or inconclusive. % is scaled to controls: 0 for no effect and ±100 for the full control effect; potency is read from the fitted curve at half-maximal effect.

SMILES	3T3 cytotox	hNpr1 antagonist	HEK293 tox	GPT2 inh	Luciferase inh
O=C(NCc1cccnc1)C1CN(S(=O)(=O)c2cccnc2)CC12CCCCC2 (configuration not stated)	i	-3%	1%	-10%	i
O=C1CCC(CNC(=O)c2nc(-c3ccccc3)cc3[nH]ccc23)N1 (configuration not stated)	u	-6%[70.6 µM]	-5%[172 µM]	-21%[88.5 µM]	i
Cc1cnc(C2CCN(CC3CCCCC3)C2)n1Cc1ccccc1 (configuration not stated)	20µM*	x	22µM*	u	x
COc1ccc(N2CCN(C3CCCN(CC=C(C)C)C3)CC2)cc1 (configuration not stated)	-16%	-9%	-7%	u	i
Cc1ccc(-n2c(C3CCN(C(=O)c4ccc(F)c(Cl)c4)CC3)n[nH]c2=O)cc1	13µM*	-8%	-2%	2%	i
OCCC1CN(c2ccc(-c3nc(CCCc4ccccc4)no3)cn2)CCO1 (configuration not stated)	u	u	50µM*	-14%[11.5 µM]	i
Cc1ccc(S(=O)(=O)N2C[C@@H](F)C[C@H]2C(=O)N2CCOCC2)c(C)c1	-22%	-11%	11%	i	i
C#CCN(C)C[C@@H]1C=C(C)[C@H](Cc2nnc(-c3ccccc3F)o2)C[C@H]1C(C)C	79µM*	u	79µM*	-7%[88.5 µM]	i
Cn1cc(CNC(=O)C[C@@H]2C[C@H]3O[C@H](CNCc4cnccc4C(F)(F)F)[C@@H](O)[C@H]3O2)cn1	i	8%	3%	5%	i
CN(C)CCN(C)C(=O)c1ccc(-c2ncc3cnc(-c4cccc(F)c4)cn23)cc1	45µM*	-6%[70.6 µM]	50µM*	u	i
Cc1nn(-c2ccccc2)c2c1C(C)N(C1CCN(C(=O)c3ccccc3)CC1)C2=O (configuration not stated)	u	x	35µM*	x	x
COCc1nc(-c2ccc(OC3CN(C(=O)c4ccc(OC)cc4)C3)cc2)no1	u	1.4µM*	u	5%	i
Cc1ccc(C(=O)N[C@H]2CO[C@H]3[C@@H]2OC[C@@H]3Nc2nccc(-c3cccs3)n2)cc1	-16%[174 µM]	-5%[70.6 µM]	-3%[172 µM]	0%[88.5 µM]	i
CN1CCC(NC(=O)c2n[nH]c3c2CN(C(=O)c2ccccc2Br)CC3)CC1	i	0%	-4%	-10%	i
O=C(NCc1ccccc1)c1ccc2nnc(-c3cccc(C(F)(F)F)c3)n2c1	u	x	35µM*	i	x
Oc1ccccc1CN1C[C@H](O)C[C@H]1c1nc(-c2ccc3c(c2)OCO3)no1	-17%[138 µM]	-3%[70.6 µM]	-20%[172 µM]	-9%[88.5 µM]	u
O=C(Nc1nccs1)[C@@H]1C[C@H](c2ccc(F)cc2)N(Cc2ccccc2Cl)C1	32µM*	-3%[70.6 µM]	u	-23%[88.5 µM]	i
Cc1cccc(CC(=O)NC2CCN(c3cc(-c4cccs4)[nH]n3)C2)c1 (configuration not stated)	u	-16%	35µM*	u	i
Cc1c(F)cccc1NC(=O)N1CC2CC(C1)[C@H]1CCCC(=O)N1C2 (some centres not stated)	i	0%	7%	i	i
CC1(CCCCN2CCOCC2)COc2ccc(C(=O)Nc3cccc(Cl)c3)cc2N1 (configuration not stated)	u	-1%	u	-11%	u
Cc1cnc(NC(=O)c2ccc3c(c2)OCCN(Cc2ncccn2)C3)s1	-30%[138 µM]	0%[70.6 µM]	u	1%[88.5 µM]	40µM*
CNC(=O)[C@@H](c1ccc(OC)cc1)N1CCC[C@H]1C(=O)NCC1CCCCC1	100µM*	0%[70.6 µM]	u	-6%[88.5 µM]	i
CCN(CC)CCNC(=O)c1ccc2c(c1)n(Cc1cccc(F)c1)c(=O)c1ccnn12	32µM*	0%	32µM*	i	i
CCOCCCNC(=O)N1CC(Oc2ccc(-c3nc(-c4ccccc4)no3)cc2)C1	-28%	0.56µM*	u	4%	u
Cc1ccc(C2=NC3(CCN(C(=O)c4ccc(N(C)C)cc4)CC3)ON2)cc1	-13%	-15%	u	i	u
SMILES	3T3 cytotox	hNpr1 antagonist	HEK293 tox	GPT2 inh	Luciferase inh
CC(C)C[C@@H]1N[C@H](C(=O)NCc2cccs2)Cc2c[nH]c3cccc1c23	40µM*	1%[70.6 µM]	40µM*	u	i
CCn1cc2c3c(cccc31)CN(C(=O)c1ccc(OC)c(F)c1)CC2	u	-6%	u	-14%	i
O=C1NCCOCCN(C(=O)c2ccccn2)[C@H]2CCC[C@@H]12	0%	-4%	-16%	i	i
COc1ccc(Nc2ncc(-c3ccccc3OC)c3c2OCC3)cn1	u	u	u	i	32µM*
COc1ncccc1CN1CCC2(CC1)COCCN2C(=O)OCc1ccccc1	-18%[138 µM]	-9%[70.6 µM]	u	u	i
CCCCCC(=O)N1[C@@H](c2ccccc2)[C@@H](CO)C[C@]12CCCCN(CCOC)C2=O	-21%	x	u	x	x
COc1ccc(OC)c(CN2CCCn3nc(C)c(-c4cccnc4N4CCOCC4)c32)c1	u	-18%	-29%	i	i
CNC(=O)c1cc[nH]c1C1CCCN(C(=O)CCc2c[nH]c3ccccc23)C1 (configuration not stated)	u	6%	u	i	i
Cc1ccccc1C(=O)N1CCC2(CC1)Cc1ccccc1NC2=O	u	25%	35µM*	2%	i
O=C(c1ccccc1)N1CCn2c(nn(-c3ccc(Cl)cc3)c2=O)C1	-16%	x	-18%	i	x
Cn1cc(-c2cnc3[nH]cc(CC(=O)Nc4cccnc4)c3c2)cn1	u	1%[70.6 µM]	-21%[172 µM]	3%[88.5 µM]	i
COCC1CN(C(C)=O)CC12CCN(Cc1ccc(Br)o1)CC2 (configuration not stated)	-11%	-2%	-11%	i	i
O=C(Nc1ccccc1Cl)C1CCCN(Cc2cccc(-c3ccc(F)cc3F)c2)C1 (configuration not stated)	35µM*	x	32µM*	-5%	x
COc1ccc(CNC(=O)C2CCCN2Cc2ccc(-c3cncnc3)cc2)cc1 (configuration not stated)	-27%	x	u	-9%	x
CC(C)CC(=O)N1CCOCC12CCN(Cc1cccc(C#N)c1)CC2	-12%[138 µM]	-1%[70.6 µM]	u	i	i
CN1CCCN(S(=O)(=O)c2ccc(Cl)s2)c2ccccc21	u	-27%	u	5%	i
Cc1ccc(C(=O)N2CCC3(CC2)CC(OCC2CC2)CCO3)cn1 (configuration not stated)	-11%	0%	4%	-11%	i
O=C(NCc1cccc(Cl)c1)c1cc(-c2cccs2)c2cccn2n1	u	x	28µM*	u	x
